SW480 rereplic: induces DNA re-replication in SW480 colon adenocarcinoma cells; SW480 DNA re-replication, Hoechst DNA content imaging, 48 h; Potency, µM (titrated, usually from 46.1 µM), without a hit: at the top dose re-replication activation, hits mostly activators; 1.8% of 340,000 active; also: % of control where 0% means no effect; nearly all actives have a fitted effect of over 55% in size
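Compounds, transferred as 23 nL by pin tool, were incubated with cells for 48 hr; DNA content per nucleus was then quantified by Hoechst staining and fluorescence plate imaging.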
KB-3-1 cytotox: KB-3-1 parental cell cytotoxicity. AID 1347075. KB-3-1 viability, CellTiter-Glo ATP luminescence, 72 h. 1.4% of 400,000 active. Potency, µM (titrated, usually from 46.1 µM), usual class: cytotoxic; also: % is scaled to controls: 0 for no effect and ±100 for the full control effect; nearly all actives have a fitted effect of over 60% in size
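Using CellTiter-Glo luminescence, growth of non-resistant KB-3-1 adenocarcinoma cells is assessed 72 h after pin-tool compound addition at 37 °C. Normalized responses across the concentration series yield fitted curves.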
HT1080 IDH1KD tx: kills HT-1080 cells with IDH1 knockdown. HT-1080 IDH1 knockdown viability, ATP luminescence, 48 h. Potency, µM (top dose mostly 46.1 µM), for inactives: at the highest dose activity, negative = toxicity, hits mostly cytotoxic. 2% of 360,000 active. AID 686971;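 also: 0% = DMSO wells and -100% = cell-free medium wells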
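Viability of IDH1-knockdown HT-1080 fibrosarcoma cells was assessed by CellTiter-Glo after 48 h at 37 °C with titrated compound; concentration-effect curves were classified by fit quality and response size.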
KB-V1 MDR tox: kills drug-selected multidrug resistant KB-V1 cells. Potency, µM (top dose mostly 46.1 µM), actives largely listed as cytotoxic. KB-V1 MDR cells viability, CellTiter-Glo, 72 h. 3.4% of 400,000 active; also: % is scaled to controls: 0 for no effect and ±100 for the full control effect; nearly all actives have a fitted effect of over 60% in size
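Luminescent ATP read-out (CellTiter-Glo, 10 min) measures survival of drug-selected KB-V1 MDR cells after 72 h, 37 degrees C compound exposure. Medium: phenol-red-free DMEM, 10% FBS. Values from fitted concentration-response curves.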
HT1080NT lethal: kills 2HG-producing HT-1080-NT fibrosarcoma cells | Potency, µM (highest dose often 46.1 µM), for inactives: top-dose activity, negative = less viability, actives largely listed as cytotoxic | 1.6% of 360,000 active | HT-1080-NT fibrosarcoma viability, CellTiter-Glo ATP luminescence, 48 h | AID 686970;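 also: NT is the 2HG producing partner of a matched IDH1 knockdown line; 0% = DMSO-treated cells and -100% = media-only wells without cells; nearly all actives have a fitted effect of over 55% in size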
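Viability of the 2HG-overproducing fibrosarcoma line after 48 hours of compound exposure at 37 degrees C was determined by luminescence with CellTiter-Glo, and concentration-effect curves were then fitted and categorized.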
MCF10A rerep: DNA re-replication induction in MCF 10a cells. MCF 10A DNA re-replication, Hoechst nuclear intensity, 48 h. Potency, µM (series often up to 46.1 µM), without a hit: at the highest dose activity, positive = re-replication, actives largely listed as activators. 2.9% of 350,000 active. AID 624296; also: % of control where 0% means no effect; nearly all actives have a fitted effect of over 50% in size
An asterisk follows results filed as active; i = inactive; u = inconclusive; x = not tested or not shown; [ ] = another dose, or the depositor's remark. Compounds with a hit are over-represented: about 7.9% of the library has one in this group of screens. Calls follow the shape of the dose curve; as a rule, active = well fitted curve in the direction sought with a large enough effect; inconclusive = small, poorly fitted or top-dose-only effect, or another doubt; inactive = no such curve, though single readings can be large; an effect the other way counts as inactive or inconclusive. Potency is read from the fitted curve at half-maximal effect.

SMILES	SW480 rereplic	KB-3-1 cytotox	HT1080 IDH1KD tx	KB-V1 MDR tox	HT1080NT lethal	MCF10A rerep
Cc1ccc(C(=O)Nc2nnc(CC(=O)N/N=C/c3ccncc3)s2)cc1	20.6µM*	i	1.8%	i	6.0%	0.1%
CCOC(=O)Cn1nc(C)cc1NC(=O)c1cc(OC)c(OC)c(OC)c1	-2.0%	i	-7.6%	i	-29.0%	23.1µM*
CCc1ccc(C2c3c(-c4ccccc4O)n[nH]c3C(=O)N2Cc2ccncc2)cc1 (centres undefined)	x	u	x	i	x	x
CC(C)CN1CC(COCc2ccccc2)Oc2ccccc2S1(=O)=O (centres undefined)	7.8%	i	-7.0%	i	-3.9%	u
COc1ccc(NC(=S)N(CCc2c(C)[nH]c3ccc(C)cc23)Cc2cccs2)cc1	0.6%	u	u	u	-9.3%	-5.1%
O=C(c1cccc(S(=O)(=O)N2CCCCCC2)c1)N1CCN(c2ccccc2F)CC1	14.4%	i	0.0%	u	-0.9%	15.3%
CCOC(=O)c1c(Nc2ccc(C)cc2)nnc(-c2ccccc2)c1-c1ccccc1	x	i	x	23.1µM*	x	x
Cc1nc2ccccc2nc1SCC(=O)c1ccccc1	-1.3%	u	-6.4%	2.59µM*	1.5%	13.4%
CCOC(=O)[C@]12CCCC=C1N(Cc1ccc(Cl)cc1Cl)C(=O)[C@H](CC(=O)NCc1cccc(C(F)(F)F)c1)C2	x	u	u	16.4µM*	32.6µM*	x
CC1CCN(Cc2c(C(=O)N/N=C/c3cccc(Cl)c3)nnn2-c2nonc2N)CC1	-8.1%	i	-7.7%	i	4.0%	u
CCOC(=O)c1ccc(NC(=O)CCNC(=O)c2ccc([N+](=O)[O-])cc2)cc1	-5.1%	i	10.6%	14.6µM*	3.7%	6.2%
CCOC(=O)C1=C(CSc2nc3ccccc3s2)NC(=O)NC1c1cc(C)ccc1C (centres undefined)	18.4µM*	i	-28.1%	i	u	u
COC(=O)[C@]12CCCCC=C1N(Cc1ccc(Cl)cc1Cl)C(=O)[C@H](CC(=O)NCc1ccccc1)C2	x	u	-29.8%	i	-28.3%	x
O=C(Cn1c(=O)n(CCCS(=O)(=O)C2CCCCC2)c(=O)c2ccccc21)Nc1ccc(F)c(Cl)c1	x	i	x	i	x	x
CC1Cc2ccccc2N1C(=O)CSc1nnc(-c2ccccc2Cl)o1 (centres undefined)	x	i	x	i	x	x
C=C1C=C(C)n2ncc(C(=O)Nc3ccccc3C(=O)OC)c2N1	x	u	x	i	x	x
CC(C)NC(=O)N(C)C[C@H]1Oc2ccc(NS(=O)(=O)c3ccccc3)cc2C(=O)N([C@H](C)CO)C[C@@H]1C	-4.9%	i	17.4%	i	5.6%	3.2%
COc1ccc(NC(=O)C2(C)CCN2Cc2cccc(OC)c2OC)cc1OC (centres undefined)	x	u	-0.7%	8.2µM*	4.8%	x
Cc1cccc(CNC(=O)c2sc(=O)n(Cc3ccc(S(C)(=O)=O)cc3)c2C)c1	x	u	u	14.6µM*	-6.3%	x
Cc1cccc(NC2=C(NC(=O)c3ccccc3)C(=O)c3ccccc3C2=O)c1	18.4µM*	i	u	14.6µM*	u	u
S=c1nc(-c2ccccn2)c(-c2ccccn2)n[nH]1	x	i	u	i	-3.0%	x
Cc1cccc(C)c1OCC(O)CNS(=O)(=O)c1ccccc1C(=O)N1CCCCC1 (centres undefined)	0.4%	i	-2.1%	4.61µM*	-5.2%	10.1%
C=CCn1c(SCC(=O)NCc2ccco2)nnc1-c1cccc(N(C)C)c1	x	u	x	i	x	x
Cc1cc(C)nc(NS(=O)(=O)c2ccc(NC(=O)c3cccc(N4C(=O)CCC4=O)c3)cc2)n1	x	i	-1.7%	i	23.1µM*	6.8%
COc1cc(C(=O)NCc2cccc3ccccc23)cc(Cl)c1OC	15.0%	i	-17.8%	18.4µM*	0.0%	u
SMILES	SW480 rereplic	KB-3-1 cytotox	HT1080 IDH1KD tx	KB-V1 MDR tox	HT1080NT lethal	MCF10A rerep
O=c1[nH]c2ccc(NCc3ccc(-c4cccc(Cl)c4)o3)cc2[nH]1	x	i	x	i	x	x
N#Cc1ccccc1NC(=O)c1ccc2c(Cl)c3c(nc2c1)CCCC3	-1.4%	i	14.7%	8.2µM*	7.1%	1.3%
COc1cc(OC)cc(-c2cc3ccc(OC)cc3cn2)c1	14.6µM*	i	u	u	u	62.5%
Cc1nc(/C=C\C(=O)O)c2cc(C)oc2n1	-6.0%	i	19.4%	u	23.7%	6.6%
Fc1ccccc1C1=NC(c2ccc(C(F)(F)F)cc2)=Nc2ccccc2N1	x	i	x	i	x	x
O=C(Nc1sc2c(c1C(=O)O)CCC2)c1cccs1	3.2%	u	-0.1%	23.1µM*	-1.3%	0.8%
O=C1N(c2ccccc2C(F)(F)F)O[C@]1(c1ccccc1)C1CCCCC1	13µM*	i	-12.0%	i	-14.6%	18.4µM*
CCCc1ccc(OC(C)c2nc(-c3ccc(-n4cccc4)cc3)no2)cc1 (centres undefined)	x	i	x	i	x	x
CN(C)C1CCC(CC2CCc3ccccc32)CC1 (centres undefined)	x	i	x	i	x	x
C[C@H](O)[C@@H]1CN2CCc3c([nH]c4ccc(-c5ccc6c(c5)OCO6)cc34)[C@@H]2C[C@@H]1N(C)C(=O)Nc1cc(Cl)cc(Cl)c1	x	13µM*	7.31µM*	u	9.2µM*	x
COc1ccc(C2CC(=O)c3cc(-c4nc(-c5cccc([N+](=O)[O-])c5)cs4)c(=O)n(-c4ccccc4C)c3C2)cc1 (centres undefined)	x	i	x	u	x	x
NCCCNc1ncnc2ccc(-c3ccc4c(c3)OCO4)cc12	x	u	x	i	x	x
CNC(=O)c1cc2c(=O)n3cc(C)ccc3nc2n(C(C)C)c1=N	u	i	9.4%	i	-1.4%	7.08µM*
O=c1[nH]cnc2c1ccn2C1OC(CO)C(O)C1O (centres undefined)	-1.0%	14.6µM*	x	16.4µM*	x	2.06µM*
c1ccc(-c2n[nH]c(-c3ccccn3)n2)cc1	u	i	5.8µM*	u	8.2µM*	-2.5%
CCCNCC1C(Oc2ccc(Cl)cc2)C(=O)N1c1ccccc1C (centres undefined)	-3.1%	i	-15.0%	i	-22.8%	2.0%
CCN1/C(=C\C(=S)Nc2ccccc2)Sc2ccccc21	1.8%	u	9.2µM*	i	14.6µM*	6.6%
Cc1ccc(CNC(=O)C(=O)NCCC2CCCCN2S(=O)(=O)c2ccc(C)cc2)cc1 (centres undefined)	u	i	-7.7%	3.66µM*	-1.3%	u
Cc1ccc(Cl)cc1N(C(=O)c1csnn1)C(C(=O)NC1CCCC1)c1ccco1 (centres undefined)	10.2%	i	0.0%	i	15.9%	23.2%

Source: PubChem BioAssay (National Center for Advancing Translational Sciences (NCATS))
